The values that follow come from PubChem BioAssay AID624416 (The Scripps Research Institute Molecular Screening Center, 2012).

Screen size: about 360,000 compounds; about 1,500 (0.42%) were called active. Rule as the data show it: active = inhibition above about 8.5%; inactive = the rest. The full list was thinned out, with actives kept by preference.

In this assay the test system is HIV-1 gp120 / PG9 antibody interaction. In words: binders of HIV-1 gp120 antibody PG9, primary screen, biochemical, TR-FRET (AID 624416). Conditions: TR-FRET gp120-PG9 antibody binding; at 6.7 µM; stronger effect = higher value.
What is called inhibition is the drop in the measured response relative to a control, in per cent. On to `Cc1cc2ccccn2c1C(C[N+](=O)[O-])c1c(F)cccc1Cl` (stereo not given), for which the inhibition is 1.04% (inactive).
For the molecule `CCN(CC)C(=O)c1ccc(NC(=O)c2cc(-n3cnnc3)ccc2Cl)cc1`, the inhibition is -0.62% (inactive).
Consider `CC(=O)Nc1ccc(C(=O)C(Cc2ccccc2)N(C)C)cc1` (stereo not given), for which the inhibition is -2.82% (inactive).
To `N#CC1=C(N)Oc2c(c(=O)oc3ccccc23)C1c1ccccc1OC(=O)c1cccs1` (stereo not given) belongs 11% (active).
Turning to `COc1ccc(C2C=C(C)Oc3c2c(=O)oc2ccccc32)cc1OC` (stereo not given), the inhibition was 0.19% (inactive).
With `O=C1NC(=O)C(CCc2ccccn2)(Cc2cccc(Cl)c2Cl)C(=O)N1c1ccc(Br)cc1` (stereo not given), the inhibition is -0.96% (inactive).
The value for `CN1CCN(Cc2ccccc2C(F)(F)F)CC1` was 1.87% (inactive); that for `CCN(CC)C(=O)c1ccc(NC(=O)c2sccc2-c2ccccc2)cc1` was 9.48% (active).
To `C[C@]12CCCCC1=CC(=O)C1C2CC[C@@]2(C)C1C[C@@H](F)[C@@H]2O` (stereo not given in full) belongs 0.27% (inactive).
The value for `CCNc1nc2[nH]c(=O)c3c(c2s1)OC(N)=C(C#N)C3c1cccs1` (stereo not given) was -1.83% (inactive).
